# TDP1 cell noCPT: qHTS for Inhibitors of human tyrosyl-DNA phosphodiesterase 1 (TDP1): qHTS in cells in absence of CPT. hit rate 15% among 420,000. AID 686978, 2013. DT40 Tdp1-/- hTDP1 cells, no CPT, ATP luminescence, 48 h. Potency, µM (top dose mostly 46.2 µM), usual class: inhibitors; also: nearly all actives have a fitted effect of over 55% in size
#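 Luminescent ATP content (CellTiter-Glo) served as the growth readout. Knockout chicken DT40 cells expressing human TDP1 were exposed to compounds without camptothecin for a minimum 48 hr at 37 °C.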
# DT40 TDP1 CPT: qHTS for Inhibitors of human tyrosyl-DNA phosphodiesterase 1 (TDP1): qHTS in cells in presence of CPT; chicken DT40 Tdp1-/-;hTDP1 cells + 20 nM CPT, ATP luminescence, 48 h; Potency, µM (series often up to 46.2 µM), hits mostly inhibitors; hit rate 12% among 420,000; AID 686979, 2013; also: nearly all actives have a fitted effect of over 55% in size
#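 Chicken DT40 Tdp1-/- cells complemented with human TDP1, 400 cells/well, exposed to compounds plus 20 nM camptothecin for at least 48 h at 37 C; viability read as ATP content by CellTiter-Glo luminescence.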
# RORgamma inh: qHTS for inhibitors of ROR gamma transcriptional activity; Nuclear receptor ROR-gamma (Mus musculus), P51450; Drosophila S2 Gal4-RORgamma UAS-luciferase reporter, 20 h; Potency, µM (series often up to 53.6 µM), hits mostly inhibitors; hit rate 5.4% among 310,000; AID 2551, 2010; also: nearly all actives have a fitted effect of over 60% in size
# Target sequence (P51450 whole entry, looked up, the tested form may be a part): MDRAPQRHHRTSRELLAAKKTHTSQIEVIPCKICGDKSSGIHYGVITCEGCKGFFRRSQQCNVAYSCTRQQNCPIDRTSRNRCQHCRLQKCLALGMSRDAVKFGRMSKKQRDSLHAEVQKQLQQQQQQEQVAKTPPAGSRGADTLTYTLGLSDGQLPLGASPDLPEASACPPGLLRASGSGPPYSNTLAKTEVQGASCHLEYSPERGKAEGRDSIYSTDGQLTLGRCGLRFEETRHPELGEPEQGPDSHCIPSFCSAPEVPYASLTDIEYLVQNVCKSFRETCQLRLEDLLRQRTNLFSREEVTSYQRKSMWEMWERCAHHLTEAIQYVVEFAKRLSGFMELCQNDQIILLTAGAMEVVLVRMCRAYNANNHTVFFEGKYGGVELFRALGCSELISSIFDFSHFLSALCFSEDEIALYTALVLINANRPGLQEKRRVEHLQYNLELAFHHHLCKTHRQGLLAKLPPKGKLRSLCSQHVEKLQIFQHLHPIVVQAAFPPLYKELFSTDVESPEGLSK
#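 Stably transfected Drosophila Schneider cells are the test system, with ROR gamma fused to Gal4 and luciferase under UAS control; luminescence is read after 20 hr of 700 uM copper sulfate induction at ambient temperature.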
# Gal4-VP16 FLuc: VP16 counterscreen qHTS for inhibitors of ROR gamma transcriptional activity | Drosophila S2 Gal4-VP16 UAS-luciferase, luminescence, 20 h | Potency, µM (highest dose often 53.6 µM), most hits filed as inhibitors | hit rate 3.5% among 310,000;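 also: Gal4-VP16 expression switched on by copper sulfate through the metallothionein promoter; nearly all actives have a fitted effect of over 50% in size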
# TDP1 inh: qHTS Assay for Inhibitors of Tyrosyl-DNA Phosphodiesterase (TDP1); Potency, µM (top dose mostly 130 µM), hits mostly inhibitors; hit rate 0.28% among 350,000; recombinant TDP1, AlphaScreen DNA substrate cleavage; Tyrosyl-DNA phosphodiesterase 1 (Homo sapiens), Q9NUW8; also: nearly all actives have a fitted effect of over 40% in size
#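 Recombinant E. coli-expressed Tdp1 (1 nM) preincubated with compound 15 min at RT, then 5'-biotin/3'-phosphotyrosine-FITC DNA substrate (15 nM) added for 5 min. AlphaScreen beads (10 ug/ml) added, 10 min RT; tyrosine-FITC cleavage read as signal loss.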
# Hits are given with their value; . = inactive; ? = inconclusive; / = no result given; [ ] = another dose, or the depositor's remark. A selection: hits, their analogues and other compounds. The true share with any hit is near 19%. Calls follow the shape of the dose curve; as a rule, active = well fitted curve in the direction sought with a large enough effect; inconclusive = small, poorly fitted or top-dose-only effect, or another doubt; inactive = no such curve, though single readings can be large; an effect the other way counts as inactive or inconclusive.
SMILES,TDP1 cell noCPT,DT40 TDP1 CPT,RORgamma inh,Gal4-VP16 FLuc,TDP1 inh
CC(=O)c1cnc2nc(SCc3ccc(Cl)cc3)nn2c1C,?,.,?,.,/
O=C(O)Cc1c(C(=O)O)nnn1-c1ccc(Cl)cc1Cl,.,.,.,.,.
CCOc1ccc(NC(=O)CN(C)C(=O)C2CC2C)cc1OCC (configuration not stated),.,.,/,/,.
CCOc1ccccc1Nc1nc(N)nc(CN(C)C2CCCCC2)n1,?,?,11µM,.,.
C=CCN=c1scc(-c2ccc(F)cc2)n1/N=C/c1ccccn1,2.59µM,2.59µM,8.91µM,11.2µM,.
Cc1cccc(Cn2c(=O)n3nc(-c4ccccc4)nc3c3ccccc32)c1,18.4µM,18.4µM,/,/,.
Cc1c(-c2nnc(SCC(=O)Nc3ccc(Br)cc3)o2)nnn1-c1ccc(F)cc1,.,?,/,/,.
O=C1c2cccc3c([N+](=O)[O-])ccc(c23)C(=O)N1c1ccc(Cl)cn1,3.7µM,3.3µM,?,7.9µM,.
COc1ccc(C(=O)NC2CCN(C(=S)Nc3cc(C)cc(C)c3)CC2)cc1,.,.,.,.,.
O=C(CS(=O)(=O)c1ccccc1)N1CCN(c2ccccc2)CC1,.,.,/,/,.
Cc1nc2nc3c(c(=O)n2[nH]1)CCCC3,.,.,.,.,.
Cc1cccc(/C=N/Nc2nncc3ccccc23)c1,?,.,2.5µM,20µM,.
CS(=O)(=O)c1ccc(NC(=O)C2CCCN(C(=O)c3ccc(Cl)cc3)C2)cc1 (configuration not stated),?,.,/,/,.
O=C(NCc1ccccc1)C(C1CC1)n1c(Cc2cc(F)cc(F)c2)nc2ccccc21 (configuration not stated),18µM,?,/,/,/
COc1ccc(CNC(=O)[C@@H](C)NC(=O)[C@@H]2Cc3ccccc3CN2)cc1,.,.,.,.,/
O=C(Nc1ccc(S(=O)(=O)N2CCCCC2c2cccnc2)cc1)c1ccc(Br)cc1 (configuration not stated),9.2µM,16.4µM,/,/,.
CCOC(=O)c1cccc(NS(=O)(=O)c2c(C)nc3sc(C)cn3c2=O)c1,23.1µM,13µM,/,/,.
O=c1cc(-c2ccc(O)cc2)oc2c(-c3c(O)cc(O)c4c(=O)cc(-c5ccc(O)cc5)oc34)c(O)cc(O)c12,.,.,/,/,.
O=C(Nc1ccc(NC(=O)c2ccncc2)cc1)c1ccncc1,/,/,.,.,.
O=C(N/N=C/c1ccco1)c1cc([N+](=O)[O-])cc([N+](=O)[O-])c1,?,.,5.6µM,10µM,.
COc1ccc(-c2cc(C(F)(F)F)nc(SCC(=O)N3CCOCC3)n2)cc1OC,?,.,?,.,.
O=C(c1csc2ccccc12)N1CCCCCC1,18.4µM,20.6µM,?,.,.
O=C(N/N=C/C=C/c1ccco1)c1cnccn1,.,.,.,.,.
Cc1ccc(-n2c(=O)c3c4c(sc3n3c(=S)[nH]nc23)CCC4)cc1,.,.,11.2µM,.,.
CCOc1ccccc1N(CC(=O)Nc1ccccc1F)S(=O)(=O)c1ccccc1,.,.,.,.,.
SMILES,TDP1 cell noCPT,DT40 TDP1 CPT,RORgamma inh,Gal4-VP16 FLuc,TDP1 inh
CC(=O)Oc1c(-c2ccc(Br)o2)oc2ccccc2c1=O,15µM,26µM,7.1µM,7.1µM,.
CCC(Sc1nc2nccnc2c(=O)n1Cc1ccc(F)cc1)C(=O)NC1CCCCC1 (configuration not stated),?,20.6µM,/,/,.
COc1cccc(CNC(=S)Nc2ccc3c(c2)c(=O)n(C)n3Cc2csc(C)n2)c1,.,.,/,/,/
CS(=O)(=O)N1CCc2cc(C(=O)Nc3ccc(C(F)(F)F)cc3)ccc21,8.2µM,9.2µM,/,/,.
FC(F)(F)c1ccc(NCc2ccccn2)nc1,.,.,.,.,/
COc1cc(N/N=C(\C)c2ccc(N)cc2)nc(-c2ccccc2)n1,18µM,23µM,?,?,.
COc1ccc(C(=O)/C=C/c2cn(CC(O)CN3CCc4ccccc43)c3ccccc23)cc1OC (configuration not stated),4.1µM,3.3µM,/,/,.
COc1ccccc1N1C(=O)C2ON(c3ccccc3)C(c3ccc(N(C)C)cc3)C2C1=O (configuration not stated),/,/,.,?,.
O=[N+]([O-])c1cc2no[n+]([O-])c2cc1N1CCCCC1,0.92µM,0.58µM,/,/,/
c1ccc(C(c2ccccc2)N2CC[C@@]3(CCCNC3)C2)cc1,26µM,?,.,.,/

# Source: PubChem
